From PubChem BioAssay (NCI)
This is part of a sample that, as a whole, favours compounds with a hit. Of some 83,000 tested, about 20% had one in any assay.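 96-well plates, one dose, 48 hours. Percent growth reported; active if below 10.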 Values without a mark were called inactive. The source made the active and inactive calls.

Tests used:
Assay in all cases: NCI-60 one-dose screen, 48 h (100 = growth as untreated, 0 = no growth, -100 = all killed)
Details in all cases: 10 µM unless noted
DU-145 prostate = tested on: DU-145 prostate
K-562 leukemia = tested on: K-562 leukemia
MALME-3M melanoma = tested on: MALME-3M melanoma
MDA-MB-231 breast = tested on: MDA-MB-231 breast
RXF 393 renal = tested on: RXF 393 renal
SF-268 CNS = tested on: SF-268 CNS
SF-295 CNS = tested on: SF-295 CNS
SF-539 CNS = tested on: SF-539 CNS
UACC-257 melanoma = tested on: UACC-257 melanoma
HCT-15 colon = tested on: HCT-15 colon
HT29 colon = tested on: HT29 colon
SNB-75 CNS = tested on: SNB-75 CNS
SNB-19 CNS = tested on: SNB-19 CNS
U251 CNS = tested on: U251 CNS
PC-3 prostate = tested on: PC-3 prostate
SK-MEL-5 melanoma = tested on: SK-MEL-5 melanoma
UACC-62 melanoma = tested on: UACC-62 melanoma
LOX IMVI melanoma = tested on: LOX IMVI melanoma
SK-MEL-28 melanoma = tested on: SK-MEL-28 melanoma

Compound: COc1cc(/C=N/n2c(CN3CCOCC3)nc3ccccc3c2=O)cc(OC)c1OC
- growth (DU-145 prostate): 115%
- growth (K-562 leukemia): 97.2%
- growth (MALME-3M melanoma): 106%
- growth (MDA-MB-231 breast): 102%
- growth (RXF 393 renal): 117%
- growth (SF-268 CNS): 98.1%
- growth (SF-295 CNS): 98.6%
- growth (SF-539 CNS): 97.9%
- growth (UACC-257 melanoma): 97%
- growth (HCT-15 colon): 106%
- growth (HT29 colon): 103%
- growth (SNB-75 CNS): 94.4%
- growth (SNB-19 CNS): 95.7%
- growth (U251 CNS): 98.7%
- growth (PC-3 prostate): 101%
- growth (SK-MEL-5 melanoma): 101%
- growth (UACC-62 melanoma): 97.6%
- growth (LOX IMVI melanoma): 100%
- growth (SK-MEL-28 melanoma): 99.3%

Compound: O=C(Nc1cccc(Cl)c1)c1cc(N=Nc2ccc([N+](=O)[O-])cc2Cl)ccc1O
- growth (DU-145 prostate): 116%
- growth (K-562 leukemia): 26.3%
- growth (MALME-3M melanoma): 43.7%
- growth (MDA-MB-231 breast): 64.1%
- growth (RXF 393 renal): 29.6%
- growth (SF-268 CNS): 90.6%
- growth (SF-295 CNS): 55.1%
- growth (SF-539 CNS): 54.2%
- growth (UACC-257 melanoma): -1.95% (active)
- growth (HCT-15 colon): 72.5%
- growth (SNB-75 CNS): 66.4%
- growth (SNB-19 CNS): 73.2%
- growth (U251 CNS): 63.9%
- growth (PC-3 prostate): 34.8%
- growth (SK-MEL-5 melanoma): 43.3%
- growth (UACC-62 melanoma): 79.2%
- growth (LOX IMVI melanoma): 98.3%
- growth (SK-MEL-28 melanoma): 85.5%

Compound: CCN1C(=O)N(CC)C2Nn3c(s/c(=C\c4cccc([N+](=O)[O-])c4)c3=O)=NC21 (centres undefined)
- growth (DU-145 prostate): 30.5%
- growth (K-562 leukemia): 19.9%
- growth (MALME-3M melanoma): 57.8%
- growth (MDA-MB-231 breast): 30.7%
- growth (RXF 393 renal): 25.4%
- growth (SF-268 CNS): 63.9%
- growth (SF-295 CNS): 31%
- growth (SF-539 CNS): 12.8%
- growth (UACC-257 melanoma): 77.5%
- growth (HCT-15 colon): 31.8%
- growth (HT29 colon): 74.9%
- growth (SNB-75 CNS): 20%
- growth (SNB-19 CNS): 53.3%
- growth (U251 CNS): 33.5%
- growth (PC-3 prostate): 35.8%
- growth (SK-MEL-5 melanoma): 31.8%
- growth (UACC-62 melanoma): 47%
- growth (LOX IMVI melanoma): 56.4%
- growth (SK-MEL-28 melanoma): 57.3%

Compound: Nc1n[nH]c2cc(F)c([C@@H]3Nc4c(F)cc5[nH]ncc5c4[C@H]4C5CCC(C5)[C@@H]34)cc12 (some centres undefined)
- growth (DU-145 prostate): -0.222% (active)
- growth (K-562 leukemia): 11.6%
- growth (MALME-3M melanoma): 46.3%
- growth (MDA-MB-231 breast): 15.5%
- growth (RXF 393 renal): 41.3%
- growth (SF-268 CNS): 10.5%
- growth (SF-295 CNS): 15%
- growth (SF-539 CNS): 4.53% (active)
- growth (UACC-257 melanoma): 72.4%
- growth (HCT-15 colon): 6.76% (active)
- growth (HT29 colon): 17%
- growth (SNB-75 CNS): -20.9% (active)
- growth (SNB-19 CNS): 53.1%
- growth (U251 CNS): 33.2%
- growth (PC-3 prostate): 22.5%
- growth (SK-MEL-5 melanoma): 8.05% (active)
- growth (UACC-62 melanoma): 35.3%
- growth (LOX IMVI melanoma): 20.2%
- growth (SK-MEL-28 melanoma): 52.8%

Compound: O=c1c2c3c(sc2n2c(-c4cc(-c5ccccc5)nn4-c4ccccc4)nnc2n1Cc1ccccc1)CCCC3
- growth (DU-145 prostate): 107%
- growth (K-562 leukemia): 27.1%
- growth (MALME-3M melanoma): 123%
- growth (MDA-MB-231 breast): 94.2%
- growth (RXF 393 renal): 90%
- growth (SF-268 CNS): 89.2%
- growth (SF-295 CNS): 5.76% (active)
- growth (SF-539 CNS): 112%
- growth (UACC-257 melanoma): 106%
- growth (HCT-15 colon): 91.3%
- growth (HT29 colon): 88.6%
- growth (SNB-75 CNS): 92.3%
- growth (SNB-19 CNS): 89.6%
- growth (U251 CNS): 70.3%
- growth (PC-3 prostate): 69.1%
- growth (SK-MEL-5 melanoma): 129%
- growth (UACC-62 melanoma): 103%
- growth (LOX IMVI melanoma): 92.9%
- growth (SK-MEL-28 melanoma): 111%

Compound: COc1cc(C(=O)c2cc(C)c3[nH]c4ccc(Cl)cc4c3c2C)cc(OC)c1OC
- growth (DU-145 prostate): -19.7% (active)
- growth (K-562 leukemia): 13.6%
- growth (MALME-3M melanoma): 27.9%
- growth (MDA-MB-231 breast): 22.1%
- growth (RXF 393 renal): 36.6%
- growth (SF-268 CNS): 25.5%
- growth (SF-295 CNS): 4.51% (active)
- growth (SF-539 CNS): -10.1% (active)
- growth (UACC-257 melanoma): 68%
- growth (HCT-15 colon): 7.42% (active)
- growth (HT29 colon): 18.6%
- growth (SNB-75 CNS): 22.9%
- growth (SNB-19 CNS): 35.6%
- growth (U251 CNS): 20%
- growth (PC-3 prostate): 27.3%
- growth (SK-MEL-5 melanoma): -55.8% (active)
- growth (UACC-62 melanoma): 42.6%
- growth (LOX IMVI melanoma): 8.56% (active)
- growth (SK-MEL-28 melanoma): 53.6%

Compound: COC(=O)c1ccc(C2Nc3ccc(S(=O)(=O)Nc4ccc(C)c(C)c4)cc3C3OCCC23)cc1 (centres undefined)
- growth (DU-145 prostate): 100%
- growth (K-562 leukemia): 40.8%
- growth (MALME-3M melanoma): 77.4%
- growth (MDA-MB-231 breast): 83.9%
- growth (RXF 393 renal): 101%
- growth (SF-268 CNS): 78%
- growth (SF-295 CNS): 77.4%
- growth (SF-539 CNS): 96.2%
- growth (UACC-257 melanoma): 79.6%
- growth (HCT-15 colon): 71.2%
- growth (HT29 colon): 83.7%
- growth (SNB-75 CNS): 79.1%
- growth (SNB-19 CNS): 78.2%
- growth (U251 CNS): 71.5%
- growth (PC-3 prostate): 82.4%
- growth (SK-MEL-5 melanoma): 58%
- growth (UACC-62 melanoma): 65.3%
- growth (LOX IMVI melanoma): 93%
- growth (SK-MEL-28 melanoma): 99.5%

Compound: C[n+]1cccc(CC(=O)NO)c1
- growth (DU-145 prostate): 109%
- growth (K-562 leukemia): 94.4%
- growth (MALME-3M melanoma): 104%
- growth (MDA-MB-231 breast): 100%
- growth (RXF 393 renal): 106%
- growth (SF-268 CNS): 104%
- growth (SF-295 CNS): 113%
- growth (SF-539 CNS): 90.9%
- growth (UACC-257 melanoma): 67.7%
- growth (HCT-15 colon): 112%
- growth (HT29 colon): 99.7%
- growth (SNB-75 CNS): 92.6%
- growth (SNB-19 CNS): 102%
- growth (U251 CNS): 87.6%
- growth (PC-3 prostate): 95.5%
- growth (SK-MEL-5 melanoma): 96.4%
- growth (UACC-62 melanoma): 92.9%
- growth (LOX IMVI melanoma): 98%
- growth (SK-MEL-28 melanoma): 113%

Compound: N#C/C(=C\c1ccc2c(c1)OCO2)n1nnc2cc(F)c(F)cc21
- growth (DU-145 prostate): 36.7%
- growth (K-562 leukemia): 18%
- growth (MALME-3M melanoma): 70.8%
- growth (MDA-MB-231 breast): 80.1%
- growth (RXF 393 renal): 32.3%
- growth (SF-268 CNS): 74.3%
- growth (SF-295 CNS): 102%
- growth (SF-539 CNS): 84.5%
- growth (UACC-257 melanoma): 75%
- growth (HCT-15 colon): 40.5%
- growth (SNB-75 CNS): 20.6%
- growth (SNB-19 CNS): 82.3%
- growth (U251 CNS): 83.8%
- growth (PC-3 prostate): 51.4%
- growth (SK-MEL-5 melanoma): 75.5%
- growth (UACC-62 melanoma): 47.6%
- growth (LOX IMVI melanoma): 57.3%
- growth (SK-MEL-28 melanoma): 92.5%
